# Bioassay records deposited in PubChem by National Center for Advancing Translational Sciences (NCATS).
# Sampled rows, rich in hits. Any-hit rate of the full collection: about 6.5%.
# VACV mCherry inh = inhibitors of vaccinia virus infection (mCherry reporter signal) | AID 720579 | Vaccinia virus mCherry reporter infection, fluorescence | 310,000 tested, 0.63% active | Potency, µM (highest dose often 36.5 µM), most hits filed as inhibitors; calls by dose curve; tested in A549 cells; note: nearly all actives have a fitted effect of over 35% in size
# HCMV antiviral = human cytomegalovirus inhibition; HFF cells, HCMV-luciferase reporter, 72 h; hits give low values; activity change, negative = inhibition, % at 57.5 µM; 410,000 tested, 4.5% active; in the data active = activity change below about -60%; inconclusive = no clear call, values can overlap the other calls; inactive = above about -39%
#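 Steps: HFFs plated, 16 h 37C; compounds added; HCMV-luciferase added to MOI 1 PFU/cell; 72 h 37C; OneGlo reagent, 5 min room temperature; luminescence read, normalized to controls.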
# Vaccinia Venus = inhibitors of vaccinia virus (Venus reporter). Vaccinia virus Venus reporter expression, fluorescence. Potency, µM (titrated, usually from 36.5 µM), hits mostly inhibitors. 330,000 tested, 0.46% active; calls by dose curve; tested in A549 cells; note: nearly all actives have a fitted effect of over 30% in size
# LASV entry inh = Lassa virus entry inhibition; Lassa virus pseudotype entry inhibition, cell reporter; Potency, µM (doses to about 37.9 µM), most hits filed as inhibitors; 300,000 tested, 1.2% active; calls by dose curve; tested in HEK293 cells; note: nearly all actives have a fitted effect of over 50% in size
# Marburg entry inh = blocks Marburg virus binding to or entry into cells | Marburg virus pseudotyped entry inhibition, cell reporter | Potency, µM (series often up to 37.8 µM), most hits filed as inhibitors | AID 540276 | 300,000 tested, 1.8% active; calls by dose curve; tested in HEK293 cells
# FMDV inh = antivirals against foot and mouth disease virus. 410,000 tested, 1.2% active. Potency, µM (series often up to 57.9 µM), usual class: inhibitors. AID 1159524. FMDV antiviral cell-based qHTS; calls by dose curve; tested in HEK293T cells; note: read-out not given here; nearly all actives have a fitted effect of over 45% in size
# Numbers stand for hits; - = inactive; ? = inconclusive; . = no result given; ! = not confirmed by another sample.
SMILES,VACV mCherry inh,HCMV antiviral,Vaccinia Venus,LASV entry inh,Marburg entry inh,FMDV inh
Cc1nn(-c2ccccc2)c(C)c1CC(=O)NCC1Cc2cc(-c3cncnc3)ccc2O1 (centres undefined),-,.,-,.,.,-
COc1cc(Cl)c(C)cc1NC(=O)c1ccccc1NC(=O)CN1CCN(c2ccccn2)CC1,.,-95,.,.,.,-
CCCC(=O)N1CCN(c2ccc(NC(=S)NC(=O)c3cccc(C)c3)cc2)CC1,-,?,-,?,?,16µM
CCCOc1cc(C)nc(-c2ccccc2O)n1,.,-65,-,-,-,-
CCCN(CC(=O)Nc1ccccc1C)C(=O)C1CC(=O)N(Cc2ccccc2)C1 (centres undefined),-,-98,-,-,-,-
Cc1sc2ncnc(N3CCN(Cc4ccccc4)CC3)c2c1-c1ccccc1,-,-,-,?,-,28µM
CC1(C)COC(/C=C/c2cccc([N+](=O)[O-])c2)=N1,11µM,-95,?,?,?,25µM
O=C(Nc1nc(-c2ccc(Cl)cc2Cl)cs1)c1ccc(OCC2CCCO2)cc1 (centres undefined),-,-63.3,-,?,?,?
CCS(=O)(=O)Nc1c(C(=O)OC)[nH]c2ccccc12,.,-,.,-,-,-
Cc1cccc(NCC(=O)N/N=C/c2cccc(Br)c2)c1,.,?,.,.,.,-
O=[N+]([O-])c1ccc(NN=C(Oc2ccccc2)c2ccc([N+](=O)[O-])cc2)cc1,-,-70,-,.,.,-
CCc1ccccc1N(C)C(=O)Cn1cnc2sc(C)c(S(=O)(=O)N3CCN(c4ncccn4)CC3)c2c1=O,-,-,-,-,-,-
COc1ccccc1NC(=O)C1=C(C)Nc2c(C(=O)Nc3cccc(C)c3)cnn2C1c1ccccc1Cl (centres undefined),-,-,-,-,.,-
Cc1nnc(SCC(=O)N/N=C/c2cn(-c3ccccc3)nc2-c2ccccc2)n1-c1ccccc1,?,-,?,?,?,28.2µM
S=C(NCCc1ccccc1)Nc1ccc(Br)cc1,-,-74.8,-,-,?,-
O=C(NCCOc1nc(N2CCCCC2)nc(N2CCOCC2)n1)Nc1ccccc1,-,-77,-,-,-,-
CCO[C@H](c1cc(OC)cc([N+](=O)[O-])c1OC)[C@H](C)C=CCC(=O)OC,.,.,.,.,-,.
CC(/C=N/n1c(-c2cccnc2)n[nH]c1=S)=C\c1ccccc1,-,-77,-,-,-,-
COc1ccc(Nc2c3c(nc4ccccc24)CCC3)cc1Cl,?,-,?,-,?,?
CCC(=O)Nc1ccccc1-c1nc2ccccc2n(CC(=O)c2ccc(C)cc2)c1=O,-,-,-,-,-,-
COc1ccccc1C(CC(=O)c1ccccc1)C(=O)c1ccccc1 (centres undefined),-,-,-,.,.,-
COc1ccc(C[C@H]2CN3C(=NC[C@@H]3Cc3ccccc3)N2CCNC(=O)c2ccc(C)c(Br)c2)cc1,?,.,13µM,.,.,?
C[C@@H]1CC[C@H]2C(=O)O[C@@H](Cc3ccccc3)CN2[C@@H]1c1ccc(Br)cc1,.,.,.,.,-,.
O=c1[nH][nH]c2c(N=Cc3ccccc3O)ccc(F)c12,-,.,-,?,?,-
CCOc1ccc(N(CC)S(=O)(=O)N2CCCC(C(=O)NCc3ccccc3OCC)C2)cc1 (centres undefined),-,-,-,?,.,-
SMILES,VACV mCherry inh,HCMV antiviral,Vaccinia Venus,LASV entry inh,Marburg entry inh,FMDV inh
CCCn1c2ccccc2c2cnn(CC(=O)Nc3ccccc3OC)c(=O)c21,-,?,-,?,.,-
CCOc1ccc(CCN2C(=O)C(=O)N([C@@H](CC(C)C)CN3CCC[C@@H]3CN3C(=O)C(=O)NC[C@@H]3Cc3ccccc3)C[C@@H]2CC(C)C)cc1,-,-,13µM,.,.,?
CC(C)c1ccc(NC(=O)C2CCC(CNS(=O)(=O)c3ccc4c(c3)CCCC(=O)N4)CC2)cc1 (centres undefined),?,-,?,?,.,25µM
CCCCC(=O)N(Cc1ccc(-c2ccccc2-c2nn[nH]n2)cc1)[C@@H](C(=O)O)C(C)C,-,.,-,.,.,-
CC(=O)N1N=C(c2ccc(C)cc2)CC1c1cn(-c2ccccc2)nc1-c1cccs1 (centres undefined),-,-,-,-,-,-
O=C(Nc1nc2c(F)cccc2s1)c1ccc(S(=O)(=O)N2CCOCC2)cc1,-,-,-,-,.,-
COC[C@@H](O)[C@H]1OCc2ccccc2[C@@H]1C=Cc1ccccc1,.,.,.,.,-,.
O=C(Nc1ccccc1Cl)Nc1cccnc1Cl,-,-61.5,-,-,-,-
Cc1cc(C)c(CN2CCN(C(=O)Cn3cnc4c(OCc5ccccc5)ncnc43)CC2)c(C)c1,?,-64,?,.,.,?
CCOC(=O)C1=Nc2cccc3c(O)ccc1c23,.,-,.,.,.,.
COc1ccc(/C=C/C(=O)c2c(O)cc(C)oc2=O)c(OC)c1,-,-,-,-,-,-
c1csc(CNc2ncnc3ccc(-c4ccoc4)cc23)c1,.,-92,.,.,.,-
O=C(Nc1ccc(NC(=O)C2CC2)cc1)c1cccs1,-,-77.5,-,-,?,-
COC(=O)c1c(-c2ccccc2)noc1C,-,-76,-,-,-,-
Cc1ccc(NC(=S)NCCc2c[nH]c3ccccc23)c(C)c1,.,-89.7,.,.,.,-
CCC(C)c1ccccc1OCCOCCN1CCCC1 (centres undefined),-,-,-,18µM,?,-
Cc1cnc(C)c(-c2cc(F)cc3c2OC(CNC(=O)Cc2c(C)noc2C)C3)n1 (centres undefined),-,.,-,.,.,-
OC(c1ccccc1)(c1ccccc1)C1CCN(CCCOc2ccc(F)cc2)CC1,?,-,?,.,.,-
O=c1[nH][nH]c(C(F)(F)F)c1C=NCc1cccs1,.,-65,.,.,.,-
Cc1ccc(OCC(O)Cn2c(=N)n(Cc3ccccc3)c3ccccc32)cc1 (centres undefined),11µM,-74,14µM,?,?,-
CCCC[C@@H]1C[C@H]1C(=O)Nc1ccc(OC)c(OC)c1,.,.,.,.,-,.
C=CC[C@@H](CC(=O)N(CCO)Cc1ccccc1)C(=O)N[C@H](COC(=O)[C@H](CC=C)CC(=O)OC(C)(C)C)Cc1c[nH]c2ccccc12,?,-,-,.,.,-
COc1ccc(NC(=O)CSc2c3c(nc4cc(Cl)ccc24)CCCC3)cc1OC,-,-,-,?,?,?
COc1ccc2c(c1)c1c(c(=O)n(-c3cc(Cl)ccc3C)c(=O)n1CC(=O)N1CCCC1)n2C,-,-,-,-,.,-
COc1cccc(NC(=O)Nc2nc(SC(C)(C)C)ns2)c1,.,-94.8,.,.,.,-
CCN(CC)S(=O)(=O)c1ccc(NC(=O)c2ccc(CN3CCOCC3)cc2)cc1,?,-95.0,?,?,?,.
CCOc1ccccc1NC(=O)COC(=O)/C=C/c1ccc(OC)c(OC)c1,-,?,-,-,?,17.8µM
CN1CCN(C(=O)c2ccc(N3CC4ON=C(c5c(F)cccc5Cl)C4C3)cc2)CC1 (centres undefined),.,-,.,.,.,.
Cc1ccc(CNC(=O)CCCn2nc(C)c3c(C)n(-c4ccccc4)nc3c2=O)cc1,-,?,-,-,.,7.08µM!
